# Screening data from PubChem BioAssay.
# Dicer processing = human Dicer pre-microRNA cleavage inhibition; cat-ELCCA pre-miR-21 Dicer processing, chemiluminescence; stronger effect = higher value; z-score at 25 µM; 47,000 compounds, 6% hits; in the data active means z-score above about 3, passing the limit was not always enough;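 further: higher signal means more uncleaved substrate so more Dicer inhibition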
# Numbers stand for hits; n = inactive. The entries come from a sample that favours hits as a whole.
SMILES,Dicer processing
Cc1ccnc(N(C(=O)Nc2ccc(Cl)cc2)C2=NCC(C)S2)c1 (stereo not given),n
O=C1NC(c2ccc([N+](=O)[O-])s2)Nc2ccccc21 (stereo not given),n
COc1ccc(Cl)cc1NC(=O)Nc1sccc1-c1nc2ccccc2s1,5.09
c1ccc2sc(SCCCN3CCCCC3)nc2c1,n
CS/C(=N/S(=O)(=O)c1ccccc1)NNC(=O)c1ccc(Cl)cc1,n
COc1cccc(-n2cc(-c3ccc(F)cc3)nc2SCC(=O)c2cccs2)c1,n
O=C1C2ON(c3ccccc3)C(c3cc(Br)ccc3O)C2C(=O)N1c1ccccc1 (stereo not given),4.7
C=CCn1c(SCC(=O)NC(=O)Nc2ccccc2)nnc1-c1ccc(Cl)cc1,n
O=C(O)c1ccc(-c2ccc(Br)cc2)cc1,n
C1=CC2c3cc(-c4ccccc4)ccc3NC(c3ccncc3)C2C1 (stereo not given),n
COc1cc(C2Nc3ccccc3NC3=C2C(=O)CC(c2ccccc2)C3)cc(Cl)c1O (stereo not given),3.2
CCOC(=O)CNC(=O)c1ccc([N+](=O)[O-])o1,n
COc1ccc(-c2nnc(SC)o2)cc1,n
CCOc1ccc(C2c3c(oc4ccc(F)cc4c3=O)C(=O)N2c2nc(C)c(C(=O)OC)s2)cc1 (stereo not given),n
COc1ccc(C(O[C@H]2C[C@H](n3cc(C)c(=O)[nH]c3=O)O[C@@H]2CO)(c2ccccc2)c2ccc(OC)cc2)cc1,n
COc1ccccc1NC(=O)Nc1c(SC)nsc1SC,n
CC(C)c1nn2c(=O)c(NC(=O)c3ccccc3)cnc2s1,n
O=c1[nH]cnc2c1cnn2-c1ccc(F)cc1,n
O=c1nc(N2CCOCC2)nc(Nc2ccccc2)[nH]1,8.3
COc1ccc(NC(=O)c2scc(S(=O)(=O)C(C)C)c2N)cc1,n
CCCCSc1nnc2[nH]c(=O)cc(N)n12,n
CCN(CC)c1ccc2c(c1)OC(N)=C(C#N)C2c1cccc(Cl)c1 (stereo not given),n
O=C(O)c1ccc2[nH]cc(C(=O)O)c(=O)c2c1,n
CC(C)c1ccc(NCN2C(=O)CCC2=O)cc1,3.67
O=C1CCCN=C(Nc2cccc(F)c2)S1,n
SMILES,Dicer processing
O=[N+]([O-])c1ccc2nc(-c3ccccc3)c(-c3ccccc3)nc2c1,n
CCCNc1nc2c(c(=O)[nH]c(=O)n2C)n1CCO,n
NC(=O)Cc1nc(-c2ccc(Br)cc2)cs1,3.2
O=S(=O)(c1ccc(Oc2ccccc2)nc1)N1CCCC1c1ccc(F)cc1 (stereo not given),n
Cc1ccc(C(C)C)c(OCCCN2C(=O)C(=O)c3cccc(C)c32)c1,n
O=c1c2c(nc(NCCCO)n1-c1ccccc1)-c1ccccc1CC21CCCC1,n
O=C(NC(=O)c1ccccc1F)NC1CC1,n
COc1ccc(Cl)cc1NC(=O)Nc1nnc(C2CC2)s1,n
CCn1c2c(c(=O)[nH]c1=O)C(c1ccc(C(C)(C)C)cc1)C1=C(N2)c2ccccc2C1=O (stereo not given),n
O=C(c1cnc2cc(-c3ccccc3)nn2c1)c1cc(Br)ccc1O,3.3
CCOC(=O)C1=C(Nc2ccc(OC(=O)Nc3ccccc3)cc2)C(=O)N(C(C)(C)C)C1,n
Cc1onc(-c2c(Cl)cccc2Cl)c1CSC(=S)N(C)C,6.63
COC(=O)c1ccc(N2C(=O)C3ON(c4ccccc4)C(c4ccc(OC)cc4OC)C3C2=O)cc1 (stereo not given),n
N#CCC(=O)NNC(=S)NCC1CCCO1 (stereo not given),n
COC(=O)/C(C#N)=C/c1ccc(Cl)cc1Cl,n
Cn1nc(OC(C)(C)C(=O)O)cc1C(F)(F)F,n
CC(C)Sc1nc(N2CCCC2)c2c(c1C#N)CC(C)(C)OC2,n
CSc1nccc(-c2ccc(S(=O)(=O)Nc3ccc(Cl)cc3)s2)n1,n
Cc1ccc(C(=O)COC(=O)C2CCC(N3C(=O)C4CCCCC4C3=O)CC2)cc1C (stereo not given),n
C=CCNc1nc2c(c(=O)[nH]c(=O)n2C)n1CC(O)CO (stereo not given),n
CC(=O)NC(COC(C)=O)C(OC(C)=O)c1ccc([N+](=O)[O-])cc1 (stereo not given),n
O=S(=O)(c1ccc(NC(=S)N/N=C/c2ccccc2)cc1)N1CCCCC1,n
Cc1nc(C(F)(F)F)ccc1C(=O)NCCNC(=O)OC(C)(C)C,4.36
O=c1nc(Nc2ccccc2)c2ccccc2[nH]1,n
Cc1cnc(N2CCN(NC(=S)Nc3cccnc3)CC2)c(Cl)c1,n
O=C(NC1=C(C(=O)c2ccccc2)N(Cc2ccccc2)S(=O)(=O)c2ccccc21)c1ccccc1,n
CN(C)CCCN1C(=O)C(=O)/C(=C(\O)c2ccccc2)C12C(=O)N(C)c1ccccc12 (stereo not given),n
COc1ccc(-c2nc3cc(NS(=O)(=O)c4ccccc4)ccc3o2)cc1Br,n
O=[N+]([O-])c1ccc(C(N2CCSCC2)N2CCSCC2)cc1,n
